In PubChem BioAssay AID651791 (National Center for Advancing Translational Sciences (NCATS), 2012):
Inconclusive results are not listed. Calls of active or inactive are those of the source. The call rests on the fitted dose curve; in most records, active means well fitted inhibition curve with a large enough effect; inconclusive means small, poorly fitted or top-dose-only effect; inactive means no such curve, though single readings can be large or run the other way.

Assay: InCell qHTS Assay for Inhibitors of the mTORC1 Signaling Pathway in MEF (Tsc2-/-, p53-/-) Cells: Hit Validation;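 further: phospho-S6 Ser235/236 signal normalized to propidium iodide cell count per well; nearly all actives have a fitted effect of over 75% in size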
Settings: phospho-rpS6 immunofluorescence, 24 h; activity change, negative = inhibition: at 38.3 µM (top of the series)
Potency means the concentration at half of the fitted maximal effect.

Activity change, negative = inhibition, 1.72%:
Cc1ccc(C)c(N2CCN(CCCNC(=O)c3nnc(Cc4ccc(F)cc4Cl)o3)CC2)c1

Activity change, negative = inhibition, -100%:
Cc1cccc(C)c1Nc1sc(C(=O)c2ccccc2)c(N)c1S(=O)(=O)c1ccccc1
COc1ccc(-c2nc(CCNC(=O)c3c(F)cccc3Cl)cs2)cc1
CC1C(=O)Nc2ccc(S(=O)(=O)Nc3ccccc3Br)cc2NC1=O (stereo unspecified)
COc1ccc(OC)c(C(=O)CC2(O)C(=O)N(Cc3ccccc3C)c3ccccc32)c1 (stereo unspecified)
CCC1=Nc2cc(C(=O)NC3CCCC3)ccc2Sc2ccc(Cl)cc21
COc1ccc(C(=O)Nc2ccc(OCc3cc(=O)n4ccccc4n3)cc2)cc1
Cc1c(C(=O)OC2CCCCC2)[nH]c2c1C(=O)CC(c1ccccc1Cl)C2 (stereo unspecified)
Cc1ccc(NC(=O)Cn2cc(C(=O)C3CCCCC3)c3ccccc32)cc1
COc1ccc(NC(=O)CSc2c3c(nc4ccccc24)CCC3)c(OC)c1
Cc1cccc(CSCCNC(=O)CN(c2ccccc2)S(=O)(=O)N(C)C)c1
CCOc1ccc(Nc2nc(-c3cccc(Cl)c3)c3c(n2)-c2ccccc2OC3)cc1
COc1cc(CN(C(=O)COc2ccc(C)c(C)c2)c2ccccn2)cc(OC)c1OC
CCC(Sc1nncn2c1cc1oc(C)cc12)C(=O)Nc1ccc(F)cc1 (stereo unspecified)
COCCCNc1ncnc2c1cnn2-c1ccc(F)cc1
CCCCOc1cccc(C(=O)N2CCN(CCc3ccncc3)CC2)c1
CCOC(=O)N1CCN(Cc2nc3cc(NC(=O)c4cccc(C)c4)ccc3n2C(C)C)CC1
CCc1nn(CC(=O)NCc2ccccc2Cl)c(=O)c2cccn12
COc1ccc(CCNC(=O)CCCn2nc(C)c3sc4ccccc4c3c2=O)cc1OC

Potency, active:
CCS(=O)(=O)c1ncc(Cl)c(C(=O)NCc2ccccc2)n1 10.4 µM
CCc1ccc(NC(=O)Cn2c(=O)n(-c3ccc(OC)cc3)c(=O)c3ccc(C(=O)NCc4ccc(C)cc4)cc32)cc1 13.1 µM
